High-throughput results deposited in PubChem BioAssay by several laboratories.
CHT block – inhibits the human high affinity choline transporter; B-score at 10 µM; AID 488975; CHT-expressing cells, membrane potential dye, choline response; stronger effect = lower value; actives 0.86% (n = 310,000);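 active = B-score over 3 SD under the library average, and starting fluorescence ratio not unusually high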;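 also: choline stimulus applied at its EC90 after an EC20 pre-addition; B-score computed on integrated fluorescence ratio after choline addition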
Target sequence (Q9GZV3 whole entry, looked up): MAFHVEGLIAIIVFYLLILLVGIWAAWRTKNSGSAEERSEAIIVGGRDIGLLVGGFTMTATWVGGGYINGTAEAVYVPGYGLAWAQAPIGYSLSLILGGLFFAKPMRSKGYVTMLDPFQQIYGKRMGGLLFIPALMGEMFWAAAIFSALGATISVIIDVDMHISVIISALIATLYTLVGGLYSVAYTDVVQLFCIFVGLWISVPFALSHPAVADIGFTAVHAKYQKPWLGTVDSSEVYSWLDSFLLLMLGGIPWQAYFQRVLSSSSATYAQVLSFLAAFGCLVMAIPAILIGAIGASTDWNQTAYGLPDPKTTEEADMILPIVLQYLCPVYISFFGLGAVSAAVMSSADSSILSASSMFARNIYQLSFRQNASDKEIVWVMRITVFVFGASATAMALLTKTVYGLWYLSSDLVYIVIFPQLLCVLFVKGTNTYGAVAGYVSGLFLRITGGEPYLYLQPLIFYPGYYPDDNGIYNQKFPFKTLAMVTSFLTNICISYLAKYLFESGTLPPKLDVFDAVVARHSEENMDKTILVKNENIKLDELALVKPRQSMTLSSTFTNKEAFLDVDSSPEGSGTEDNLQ
PKA-R2B act – activators of human PKA-R2B complex; AID 504700; actives 0.079% (n = 340,000); activation, % at 11.4 µM; PKA-R2B holoenzyme dissociation, Cy5-IP20 fluorescence polarization; R2B truncated from residue 108, S112A mutant; 0% DMSO only, 100% 113 µM cGMP;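 active = activation above a cutoff set at the mean over all compounds plus 3 SD, cut at about 18% in these data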;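 also: higher means more holoenzyme dissociation and a rise in polarization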
PKA-R1A activ – PKA-R1A complex activation | PKA-R1A dissociation, Cy5-IP20 fluorescence polarization; scaled: DMSO 0%, 113 µM cGMP 100% | activation, % at 11.4 µM | AID 504707 | actives 0.083% (n = 340,000);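 active = percent activation above the mean of all tested compounds plus 3 SD, cut at about 19% in these data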;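 also: higher means more PKAc released from R1A so a rise in polarization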
ANO1 block – mouse TMEM16A channel inhibition, primary screen | Q8BHY3 | HEK293 TMEM16A/YFP iodide influx fluorescence, ionomycin | normalized B-score (activity score, 25-100; higher = stronger inhibition) at 10 µM | actives 1.2% (n = 310,000);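 active = ratio plate-corrected score three or more library SD toward inhibition, starting fluorescence score within five deviations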;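 also: score derived from kinetic fluorescence span divided by baseline fluorescence per well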
CHT PAM – human CHT allosteric activation; AID 488977; actives 0.49% (n = 310,000); Q9GZV3; CHT-expressing cells, membrane potential dye, choline EC20; stronger effect = higher value; LV-AA mutant CHT in HEK293 cells; B-score at 10 µM;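 active = initial fluorescence not abnormally high and integrated response B-score, plate-corrected, over 3 SD above library mean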
TMEM16A act – activates or potentiates the mouse TMEM16A chloride channel. HEK293 TMEM16A/YFP-H148Q/I152L, iodide quench fluorescence; stronger effect = lower value. B-score at 10 µM. actives 0.3% (n = 340,000). AID 623877;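 active = fluorescence-ratio B-score plate-corrected deviation score at least 3 library SD below zero, with starting fluorescence score within 5 deviations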;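 also: channel opened by trigger with iodide after compound preincubation; score built on the fluorescence ratio of max minus min over baseline; more negative score means more quench and so TMEM16A activation or potentiation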
TMEM16A reconf – re-confirmation of mouse TMEM16A chloride channel inhibitors; shares compounds with ANO1 block; HEK293 TMEM16A/YFP-H148Q, iodide quench fluorescence; ionomycin added to raise cell calcium; inhibition, % at 10 µM; actives 39% (n = 2,300);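 active = mean duplicate percent inhibition, scaled so buffer wells are 0 and the reference blocker 100, over three buffer SD above buffer mean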
HEK293 Ca mobil – counter-screen for TMEM16A inhibitors: effect on calcium mobilization; actives 2% (n = 2,300); TMEM16A/YFP HEK293, Fluo4 calcium mobilization; calcium response (% of ionomycin), % at 10 µM; shares compounds with ANO1 block;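 active = duplicate-averaged calcium signal over 20% of the ionomycin maximum, relative to buffer baseline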;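 also: each well's signal is peak minus trough fluorescence divided by its pre-addition baseline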
Parental YFP cnt – acts in parental YFP-HEK293 cells lacking TMEM16A, counter-screen; shares compounds with ANO1 block; AID 652233; iodide YFP quench, ionomycin; YFP ratio F(max-min)/F0 at 10 µM; 2,300 tested, under 10 active;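 active = yellow fluorescent protein signal ratio exceeding the buffer control mean by over 5 SD of those controls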;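 also: ratio is mean of duplicate wells from kinetic YFP trace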
ClC-1 inh – blocks the rat ClC-1 voltage-dependent chloride channel; shares compounds with ANO1 block; CHO ClC-1-YFP, iodide influx fluorescence quench; iodide control reads 0, buffer control 100; ratio percent, % at 10 µM; 2,300 tested, under 10 active; AID 652236;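 active = duplicate-mean ratio percent above the mean of iodide-only control wells, which defines zero, plus 5 of their SD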;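 also: higher percent means stronger block of ClC-1 iodide influx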
Hits are given with their value; – = inactive; · = not tested or not shown. Shown are actives, neighbours in structure and some others; about 2.5% of the full set was active somewhere.

SMILES | CHT block | PKA-R2B act | PKA-R1A activ | ANO1 block | CHT PAM | TMEM16A act | TMEM16A reconf | HEK293 Ca mobil | Parental YFP cnt | ClC-1 inh
Cc1c(S(=O)(=O)NC2CCCCC2)c(=O)n(C)c(=O)n1C | – | – | – | – | – | – | · | · | · | ·
CCOC(=O)C1=C(C)NC(C)=C(C(=O)OCC)C1C(=O)OCC(=O)NCCc1ccccc1 | · | – | – | · | · | – | · | · | · | ·
Cc1cc2n(n1)C(c1cn(-c3ccccc3)nc1C)Nc1c(C)cccc1-2 (configuration not stated) | – | – | – | – | – | – | – | – | – | –
O=C(Cn1nc(-c2ccccc2)ccc1=O)NCc1ccc2c(c1)OCO2 | – | – | – | – | – | – | · | · | · | ·
O=C(CCCN=C1NS(=O)(=O)c2ccccc21)OCC(=O)c1ccc(F)cc1 | – | – | – | – | – | – | · | · | · | ·
O=C(c1ccc(CNS(=O)(=O)c2ccccc2)cc1)N1CCN(Cc2ccccc2)CC1 | – | – | – | 25 | – | – | – | – | – | –
CCOC(=O)c1c(-c2ccc(-c3ccccc3)cc2)csc1NC(=O)C1C2CCC(O2)C1C(=O)O (configuration not stated) | – | – | – | 100 | – | – | 70% | – | – | –
O=C(CN1CCC(C(=O)c2ccc(F)cc2)CC1)Nc1ccc(F)cc1 | – | – | – | 100 | – | – | – | – | – | –
O=C(NCCc1ccc(Cl)cc1)c1ccc(NC2=NC3CS(=O)(=O)CC3S2)cc1 (configuration not stated) | – | – | – | – | – | – | · | · | · | ·
CCOC(=O)c1c(-c2ccc(C)cc2)csc1NC(=O)C1CC=CCC1C(=O)O (configuration not stated) | – | – | – | – | – | – | · | · | · | ·
COC(=O)Cc1ccc(NC(=S)Nc2ccc(N3CCOCC3)cc2)cc1 | – | – | – | 25 | – | – | – | – | – | –
O=C(CCN1CCOCC1)Nc1ccccc1 | – | – | – | 100 | – | – | – | – | – | –
CC(C)(C)NC(=O)C(c1ccccc1)N(Cc1ccco1)C(=O)c1csnn1 (configuration not stated) | – | – | – | – | – | – | · | · | · | ·
S=C(NCC1CCCO1)N1CCN(c2nc(-c3ccccc3)cs2)CC1 (configuration not stated) | – | – | – | 25 | – | – | 18% | – | – | –
CN(CC(=O)Nc1cccc(F)c1)C(=O)C1(c2ccccc2)CC1 | · | – | – | · | · | – | · | · | · | ·
Cc1cc(C)c(C#N)c(SCc2ccc(C#N)cc2)n1 | – | – | – | – | – | – | · | · | · | ·
CCOC(=O)C[C@H]1c2ccc(C(F)(F)F)cc2S(=O)(=O)N1C(C)C | – | – | – | – | – | – | · | · | · | ·
O=C(O)c1ccc2c(=O)n(Cc3ccccc3)c(SCc3ccc([N+](=O)[O-])cc3)nc2c1 | – | – | – | 25 | – | – | 19% | – | – | –
Cc1cccc(NC(=O)c2ccc(C(=O)c3ccccc3)cc2)n1 | – | – | – | 100 | – | – | 47% | – | – | –
COc1ccc(CN2CC(C(=O)NCc3ccccn3)CC2=O)cc1 (configuration not stated) | – | – | – | 100 | – | – | – | – | – | –
C[C@H]1CN([C@@H](C)CO)C(=O)CCCn2cc(nn2)CO[C@@H]1CN(C)S(=O)(=O)c1cccc(F)c1 | · | – | – | · | · | · | · | · | · | ·
CCN(CC)C(=N)N1c2ccccc2CCC1C (configuration not stated) | – | – | – | – | – | – | · | · | · | ·
C#CCOCCOCCOCCNc1nc(N2CCN(C(=O)CCCCCCCCCCNC(=O)[C@H]([C@@H](C)CC)n3cc(CCCCN=C(N)N)nn3)CC2)nc(N2CCN(C(=O)CCCCCCCCCCNC(=O)[C@H]([C@@H](C)CC)n3cc(CCCCN=C(N)N)nn3)CC2)n1 | – | · | · | – | – | · | · | · | · | ·
C#CCOCCOCCOCCNc1nc(N2CCN(C(=O)[C@H](Cc3cc4ccccc4[nH]3)n3cc([C@@H](N)C(C)CC)nn3)CC2)nc(N2CCN(C(=O)[C@H](CCCCN)n3cc([C@@H](N)CO)nn3)CC2)n1 (some centres not stated) | – | · | · | – | – | · | · | · | · | ·
